Test results published in PubChem BioAssay AID1159580 (chemical genetic matrix, 2015).
“And” between values parts separate entries of the source, which are not always exact repeats. Identical values can stand only once. In all, about 5,500 compounds went through this assay and about 2,000 (36%) were called active. About 18% were inconclusive and are not listed. Rule as the data show it: active = normalized growth mostly below about 0.91 (no sharp cut-off); inconclusive = no clear call, values can overlap the other calls; inactive = mostly above about 0.92. Some of the results follow.

Test: chemical genetic growth profiling, strain panel (AID 1159580);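 also: tested at 20 µM; growth read once vehicle control cultures reached saturation at 30 °C; 1 = growth at the plate median or of vehicle wells; lower values mean less growth of the strain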
Conditions: S. cerevisiae deletion strains, growth OD
[1] = locus YAL013W, strain DEP1, hits give low values
[2] = locus YAL040C, strain CLN3, hits give low values
[3] = locus YDR363W, strain ESC2, hits give low values
[4] = locus YER002W, strain NOP16, hits give low values
[5] = locus YNL153C, strain GIM3, hits give low values
[6] = locus YNL175C, strain NOP13, hits give low values
[7] = locus YNL197C, strain WHI3, hits give low values
[8] = locus YNL224C, strain SQS1, hits give low values
[9] = locus YOR083W, strain WHI5 (second series), hits give low values
[10] = locus YPL055C, strain LGE1, hits give low values
[11] = locus YGR078C, strain PAC10, hits give low values
[12] = locus YMR263W, strain SAP30, hits give low values
[13] = locus YNL322C, strain KRE1, hits give low values
[14] = locus YBR229C, strain ROT2, hits give low values
[15] = locus YDL101C, strain DUN1, hits give low values
[16] = locus YEL061C, strain CIN8, hits give low values
[17] = locus YHR030C, strain SLT2, hits give low values
[18] = locus YHR079C, strain IRE1, hits give low values
[19] = locus YJL095W, strain BCK1, hits give low values
[20] = locus YJR043C, strain POL32, hits give low values
[21] = locus YJR066W, strain TOR1, hits give low values
[22] = locus YLR039C, strain RIC1, hits give low values
[23] = locus YLR113W, strain HOG1, hits give low values
[24] = locus YLR262C, strain YPT6, hits give low values
[25] = locus YMR307W, strain GAS1, hits give low values
[26] = locus YNL183C, strain NPR1, hits give low values
[27] = locus YOR061W, strain CKA2, hits give low values
[28] = locus YOR231W, strain MKK1, hits give low values
[29] = locus YPL256C, strain CLN2, hits give low values

Measured: normalized growth

O=C(O)CN(CCN(CC(=O)O)CC(=O)O)CCN(CC(=O)O)CC(=O)O
active: [1] 0.278 | [3] 0.194 | [10] 0.198
inactive: [2] 1.03 | [4] 1.01 | [5] 1.16 | [6] 1.01 | [7] 1.02 | [8] 1 | [9] 1.07

O=C(O)CN(CCOCCOCCN(CC(=O)O)CC(=O)O)CC(=O)O
inactive: [1] 1.03 | [2] 0.99 | locus YCL061C, strain MRC1 (second series), hits give low values 1 | [3] 1 | [4] 0.996 | [11] 1.01 | [12] 1 | [6] 0.996 | [7] 1 | [8] 0.992 | [13] 1.02 | [9] 1.01 | [10] 1.06

O=C(O)CN(CCN(CC(=O)O)CC(=O)O)CC(=O)O
inactive: locus YBR021W, strain FUR4, hits give low values 1.04 | [14] 0.995 | locus YCL029C, strain bik1, hits give low values 0.958 | locus YDL035C, strain GPR1, hits give low values 0.869 | locus YDL074C, strain BRE1, hits give low values 0.885 | locus YDR101C, strain arx1, hits give low values 0.989 | locus YDR162C, strain NBP2, hits give low values 0.918 | locus YDR388W, hits give low values 1.02 | [16] 0.934 | locus YER110C, hits give low values 0.938 | locus YER155C, strain BEM2, hits give low values 1.01 | locus YER167W, strain BCK2, hits give low values 0.936 | locus YGL078C, strain dbp3, hits give low values 0.985 | locus YGR252W, strain gcn5, hits give low values 0.994 | [17] 0.97 and 0.976 | locus YHR079C, strain IRE1 (second series), hits give low values 0.991 | [18] 0.934 | locus YHR094C, strain hxt1, hits give low values 0.994 | locus YIL066C, strain RNR3, hits give low values 0.925 | locus YIL125W, strain kgd1, hits give low values 1.01 | locus YIR030C, strain dcg1, hits give low values 0.96 | [19] 0.849 and 0.971 | locus YJL134W, strain LCB3, hits give low values 0.972 | locus YJL168C, strain set2, hits give low values 0.989 | [20] 0.891 | [21] 0.888 | locus YKL009W, strain mrt4, hits give low values 0.97 | locus YKL068W, hits give low values 0.996 | locus YKL085W, strain MDH1 (second series), hits give low values 1.03 | locus YKL085W, strain MDH1, hits give low values 1.03 | locus YKL190W, strain CNB1, hits give low values 0.94 | [22] 0.914 | locus YLR102C, strain apc9, hits give low values 0.995 | [23] 1.09 | [24] 0.827 | locus YLR330W, strain CHS5, hits give low values 0.944 | locus YLR342W, strain FKS1 (second series), hits give low values 0.871 | locus YLR371W, strain rom2, hits give low values 0.984 | locus YML016C, strain PPZ1, hits give low values 0.934 | locus YML032C, strain rad52, hits give low values 0.937 | locus YML124C, strain tub3, hits give low values 0.979 | locus YMR078C, strain ctf18, hits give low values 0.99 | [25] 0.928 | [26] 0.973 | locus YNL250W, strain rad50, hits give low values 1.01 | locus YNL271C, strain bni1, hits give low values 0.982 | locus YNL298W, strain CLA4, hits give low values 0.99 | locus YNL307C, strain MCK1, hits give low values 0.991 | locus YNR052C, strain pop2, hits give low values 0.953 | locus YOL006C, strain TOP1, hits give low values 1.23 | locus YOL012C, strain htz1 0.486 | locus YOL147C, strain pex11, hits give low values 0.983 | [27] 0.913 | locus YOR069W, strain VPS5, hits give low values 0.947 | locus YOR144C, strain elg1, hits give low values 0.976 | [28] 0.92 | locus YOR316C, strain cot1, hits give low values 0.979 | [29] 1.07 | locus YPR119W, strain clb2, hits give low values 0.992 | locus YPR141C, strain kar3, hits give low values 0.992 | locus YPR163C, strain tif3, hits give low values 0.99
active: [15] 0.889 | locus YDL185W, strain tfp1, hits give low values 0.282 | locus YDL192W, strain arf1, hits give low values 0.826 | locus YDR318W, strain mcm21, hits give low values 0.817 | locus YDR502C, strain sam2, hits give low values 0.769 | locus YGL086W, strain mad1, hits give low values 0.79 | locus YGL248W, strain PDE1, hits give low values 0.826 | [11] 0.82 | locus YGR135W, strain pre9, hits give low values 0.819 | locus YGR229C, strain SMI1, hits give low values 0.774 | locus YHR129C, strain ARP1, hits give low values 0.87 | locus YHR200W, strain rpn10, hits give low values 0.893 | locus YIL073C, strain SPO22, hits give low values 1.99 [resistant] | locus YJL187C, strain SWE1 (second series), hits give low values 0.861 | locus YKR001C, strain vps1, hits give low values 0.769 | locus YLR058C, strain SHM2, hits give low values 0.863 | locus YLR268W, strain sec22, hits give low values 0.801 | locus YLR418C, strain cdc73, hits give low values 0.764 | locus YMR223W, strain ubp8, hits give low values 0.793 | locus YNL067W, strain RPL9B, hits give low values 0.813 | [5] 0.834 | locus YNL233W, strain BNI4, hits give low values 0.847 | locus YOR136W, strain idh2, hits give low values 0.909 | locus YOR184W, strain ser1, hits give low values 0.699 | locus YPR167C, strain met16, hits give low values 0.902 | strain wtn01, hits give low values 0.816

O=C(Nc1ccc(OC(F)(F)F)cc1)Nc1cccc(C(=O)O)c1
inactive: [1] 1.01 | [14] 0.999 | locus YCL061C, strain MRC1, hits give low values 1.01 | [15] 1.01 | locus YDL134C, strain PPH21, hits give low values 1.04 | locus YDR150W, strain NUM1, hits give low values 0.947 | [16] 1.02 | [11] 1 | [17] 1.02 | locus YHR087W, strain rtc3, hits give low values 1.02 | locus YJL187C, strain SWE1, hits give low values 1.01 | [20] 0.974 | locus YJR075W, strain HOC1, hits give low values 1.01 | [22] 0.995 | locus YLR058C, strain SHM2 (second series), hits give low values 1.01 | locus YLR085C, strain ARP6, hits give low values 1.07 | [24] 0.981 | locus YML094W, strain GIM5, hits give low values 1.02 | locus YMR219W, strain ESC1, hits give low values 1 | [12] 1.02 | [25] 1.08 | [5] 0.988 | locus YNL298W, strain CLA4 (second series), hits give low values 1 | [13] 0.999 | locus YNR030W, strain Alg12, hits give low values 1.04 | [10] 0.999 | locus YPL241C, strain CIN2, hits give low values 1.03 | locus YPR135W, strain CTF4, hits give low values 0.996

N/C(=N/OC(=O)Nc1cccc(C(F)(F)F)c1)c1ccc(OC(F)(F)F)cc1
active: locus YER123W, strain YCK3, hits give low values 0.524 | locus YFR019W, strain FAB1, hits give low values 0.745 | locus YGR052W, strain FMP48, hits give low values 0.551 | [17] 0.21 | [18] 0.306 | locus YHR082C, strain KSP1, hits give low values 0.496 | [19] 0.287 | [23] 0.361 | [26] 0.53 | [28] 0.269 | locus YPL153C, strain RAD53, hits give low values 0.485 | [29] 0.456
inactive: locus YAR019C, strain CDC15, hits give low values 0.983 | locus YBL105C, strain PKC1, hits give low values 1 | locus YBR135W, strain CKS1, hits give low values 0.979 | locus YBR136W, strain MEC1, hits give low values 0.985 | locus YBR160W, strain CDC28, hits give low values 0.969 | locus YDL017W, strain CDC7, hits give low values 0.995 | locus YDL028C, strain MPS1, hits give low values 0.972 | [15] 0.989 | locus YDL108W, strain KIN28, hits give low values 0.975 | locus YDL132W, strain cdc53, hits give low values 0.979 | locus YDL214C, strain PRR2, hits give low values 0.895 | locus YDR052C, strain DBF4, hits give low values 0.998 | locus YDR054C, strain cdc34, hits give low values 0.971 | locus YDR226W, strain ADK1, hits give low values 0.971 | locus YDR477W, strain SNF1, hits give low values 0.822 | locus YER133W, strain GLC7, hits give low values 0.893 | locus YFL009W, strain cdc4, hits give low values 0.953 | locus YFL029C, strain CAK1, hits give low values 0.981 | locus YFR003C, strain YPI1, hits give low values 0.994 | locus YFR028C, strain CDC14, hits give low values 0.976 | locus YGR040W, strain KSS1, hits give low values 0.837 | locus YGR092W, strain DBF2, hits give low values 0.616 | locus YHR205W, strain SCH9, hits give low values 0.882 | locus YIL147C, strain SLN1, hits give low values 0.988 | locus YJL128C, strain PBS2, hits give low values 0.93 | locus YJL157C, strain FAR1, hits give low values 0.905 | locus YJR016C, strain ILV3, hits give low values 0.988 | locus YJR066W, strain TOR1 (second series), hits give low values 0.731 | [21] 0.555 | locus YKL048C, strain ELM1, hits give low values 0.874 | locus YKL067W, strain YNK1, hits give low values 0.883 | locus YKL101W, strain HSL1, hits give low values 0.743 | locus YKL193C, strain SDS22, hits give low values 0.985 | locus YKL203C, strain TOR2, hits give low values 0.895 | locus YLR133W, strain CKI1, hits give low values 0.887 | locus YLR403W, strain SFP1, hits give low values 0.914 | locus YML070W, strain DAK1, hits give low values 0.716 | locus YMR001C, strain CDC5, hits give low values 0.983 | locus YMR205C, strain PFK2 (second series), hits give low values 0.906 | locus YMR277W, strain FCP1, hits give low values 0.97 | locus YNL006W, strain LST8, hits give low values 0.977 | locus YNL020C, strain ARK1, hits give low values 0.794 | locus YNL161W, strain CBK1, hits give low values 0.996 | locus YNL207W, strain RIO2, hits give low values 0.995 | locus YNL222W, strain SSU72, hits give low values 0.973 | locus YNL307C, strain MCK1 (second series), hits give low values 0.814 | locus YOL078W, strain AVO1, hits give low values 0.983 | locus YOL136C, strain PFK27, hits give low values 0.821 | [27] 0.883 | locus YOR119C, strain RIO1, hits give low values 0.869 | locus YOR329C, strain SCD5, hits give low values 0.993 | locus YPL031C, strain PHO85, hits give low values 0.749 | locus YPL204W, strain HRR25, hits give low values 0.684 | locus YPL209C, strain IPL1, hits give low values 0.992 | locus YPR025C, strain CCL1, hits give low values 0.99 | locus YPR106W, strain ISR1, hits give low values 0.976 | locus YPR111W, strain DBF20, hits give low values 0.946 | strain NNK1, hits give low values 0.98 | strain TSCII, hits give low values 0.986
